# Most compounds without a hit are left out; they make up all but 3% or so of the library.
# HBB splice mod = qHTS Assay for Modulators of Hemoglobin Beta Chain Splicing. HBB splicing reporter cell assay, activation; EGFP reporter with mutant IVS2-654 intron; response scale: normalised to 500 nM splice-correcting PNA. Potency, µM (top dose mostly 46.1 µM), for the others: top-dose activation, actives largely listed as activators. 65,000 tested, 0.06% active. AID 925, 2007; also: potency is read from the fitted curve at half-maximal effect; 0% is about no effect
#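 HeLa cells stably expressing EGFP interrupted by mutant beta-globin intron 2 (IVS2-654), 500/well in 2% FCS. Treated with compound for 2 days at 37C. Splicing correction scored as total well GFP intensity (488 nm excitation, 500-520 nm emission); 500 nM antisense PNA served as control.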
# Ub-GFP proteasome = Ubiquitin-GFP Assay. Ubiquitin-GFP reporter cells, proteasome inhibition, GFP fluorescence; response scale: untreated = 0%, 10 µM MG-132 = 100%. Potency, µM (top dose mostly 45.9 µM), for the others: at the top dose activation (GFP accumulation), hits mostly activators. 67,000 tested, under 10 active; active = well fitted activation curve with a large enough effect, not every such curve was filed as active; inconclusive = small, poorly fitted or top-dose-only effect, or another doubt; inactive = no such curve, though single readings can be large or run the other way; also: potency is read from the fitted curve at half-maximal effect
#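 U2OS cells stably expressing ubiquitin(G76V)-GFP, seeded overnight in 0.5% FBS medium, were exposed to compounds (qHTS, 46 uM to 2.9 nM) for 4 hr at 37 °C. GFP-positive cells were counted by laser cytometry (488 ex/515 em), normalized between basal and 10 uM MG-132.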
# TSHR ag = qHTS Assay for Agonists of the Thyroid Stimulating Hormone Receptor; AID 926, 2007; Thyrotropin receptor (Homo sapiens), P16473; Potency, µM (series often up to 57.1 µM), for inactives: at the highest dose activation, actives largely listed as activators; HEK293-CNG-TSHR cells (CNG channel as cAMP sensor), membrane potential dye, cAMP; 73,000 tested, 0.48% active; active = well fitted activation curve with a large enough effect in the main read-out, with a control signal flat, not every such curve was filed as active; inconclusive = small, poorly fitted or top-dose-only effect, or a change in a side signal; inactive = no such curve, though single readings can be large or run the other way; % of control where 0% means no effect;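 also: the control signal comes from parental cells without the receptor; potency is read from the fitted curve at half-maximal effect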
# Target sequence (P16473 whole entry, looked up): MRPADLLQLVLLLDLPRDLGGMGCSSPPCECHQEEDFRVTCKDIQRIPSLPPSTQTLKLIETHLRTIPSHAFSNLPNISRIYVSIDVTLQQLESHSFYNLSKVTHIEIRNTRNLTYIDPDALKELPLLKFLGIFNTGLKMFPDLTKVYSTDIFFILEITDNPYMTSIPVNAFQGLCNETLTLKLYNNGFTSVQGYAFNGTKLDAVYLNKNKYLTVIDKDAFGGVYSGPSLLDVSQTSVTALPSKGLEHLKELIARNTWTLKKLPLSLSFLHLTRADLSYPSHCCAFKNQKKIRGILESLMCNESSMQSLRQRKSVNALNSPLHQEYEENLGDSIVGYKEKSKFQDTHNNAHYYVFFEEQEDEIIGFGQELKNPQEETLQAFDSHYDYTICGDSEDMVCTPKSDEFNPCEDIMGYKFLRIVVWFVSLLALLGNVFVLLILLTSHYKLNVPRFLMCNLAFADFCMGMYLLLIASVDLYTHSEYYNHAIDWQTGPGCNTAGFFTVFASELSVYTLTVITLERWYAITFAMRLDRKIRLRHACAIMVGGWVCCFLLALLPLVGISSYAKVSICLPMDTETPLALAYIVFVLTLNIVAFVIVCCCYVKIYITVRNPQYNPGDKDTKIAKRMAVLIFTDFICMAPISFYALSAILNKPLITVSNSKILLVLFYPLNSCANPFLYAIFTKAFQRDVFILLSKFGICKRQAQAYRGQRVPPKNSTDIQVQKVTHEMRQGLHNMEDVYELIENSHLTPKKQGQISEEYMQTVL
#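 HEK 293 cells stably expressing TSHR and a modified CNG channel, with CNG-only parental cells as counterscreen, were preloaded 60 min at room temperature with membrane potential dye containing 100 uM RO 20-1724. Compound exposure was 30 min, and depolarization was read as fluorescence at 590 nm.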
# GFP derepression = qHTS Assay for Epigenetic Modulators | 68,000 tested, 0.09% active | AID 597, 2007 | Potency, µM (titrated, usually from 46.1 µM), for inactives: top-dose GFP derepression (activation) | mouse C127i GFP locus derepression, cytometry, 30 h; also: % of control where 0% means no effect
#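 Derepression screen: silenced CMV-GFP reporter in murine C127i cells, 30 h compound incubation at 37 C, washed cells imaged by laser-scanning cytometer to enumerate GFP-expressing objects of 20 to 120 um.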
# HEK293 cAMP cs = qHTS Assay for Agonists of the Thyroid Stimulating Hormone Receptor: Activators of Intracellular cAMP Concentrations in Parental HEK 293; parental HEK293 CNG cAMP sensor, membrane potential fluorescence; Potency, µM (highest dose often 57.1 µM), inactives show at the top dose activation, usual class: activators; 73,000 tested, 2.5% active; also: potency is read from the fitted curve at half-maximal effect; % of control where 0% means no effect; nearly all actives have a fitted effect of over 55% in size
#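 Counterscreen for endogenous-receptor signalling: CNG-channel HEK 293 cells report cAMP rise by membrane depolarization. After 60 min dye equilibration with 100 uM RO 20-1724, compounds incubated 30 min before bottom-read fluorescence at 590 nm.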
# An asterisk follows results filed as active; u = inconclusive; x = no result given; ! = a repeat was not active; [ ] = another dose, or the depositor's remark. Unless noted, calls follow the shape of the dose curve; as a rule, active = well fitted curve in the direction sought with a large enough effect; inconclusive = small, poorly fitted or top-dose-only effect, or another doubt; inactive = no such curve, though single readings can be large; an effect the other way counts as inactive or inconclusive.
SMILES,HBB splice mod,Ub-GFP proteasome,TSHR ag,GFP derepression,HEK293 cAMP cs
C=C1C(=O)O[C@H]2C[C@@]3(C)CCCC(=C)[C@@H]3C[C@H]12,x,-3%,2%,0%[9.22 µM],2%
O=C1C(SCCO)=C(SCCO)C(=O)c2ccccc21,2%,15%,u,1%,25µM*!
FC(F)(F)c1cccc(N2CCN(c3nnnn3-c3ccccc3)CC2)c1,0%[57.5 µM],0%,u,9%,32µM*
Cc1noc(C)c1CSc1nnc(-c2ccccc2)n1Cc1ccco1,0%[57.5 µM],1%,u,0%,16µM*
Cc1cc(C)nc(SCc2nnc(SCc3ccccc3Cl)o2)n1,x,-1%,u,1%,20µM*
C[C@@]12CC[C@H]3[C@H](CC=C4C[C@@H](O)CC[C@@]43C)[C@@H]1CC[C@@H]2N(CCO)CCO,0%[9.22 µM],-8%[9.17 µM],0%[11.4 µM],2%[9.22 µM],-12%[11.4 µM]
CN(C)c1nc(N)c(C(=O)N=C(N)N)nc1Cl,0%,-7%,u,1%,25µM*
Cc1nc(NCc2ccccc2)c2nc(-c3ccccc3)n(CCN3CCOCC3)c2n1,-1%,-6%,u,x,32µM*
O=C(CSc1nnc(-c2ccc(O)cc2)n1Cc1ccco1)c1cccs1,0%,2%,10µM*,0%,27%
C[C@@]12CC[C@@H]3[C@H](CCC4=CC(=O)CC[C@]43C)[C@@H]1CC[C@@H]2C(=O)Cn1cnc2c(=S)nc[nH]c21,2%[9.22 µM],0%[9.17 µM],0%[11.4 µM],7%[9.22 µM],-4%[11.4 µM]
CCc1ccccc1NC(=O)CSC1=C(C#N)C(c2ccc3c(c2)OCO3)C2=C(CCCC2=O)N1 (stereo not given),0%,-4%,11%,3%,8%
O=C(c1cn(-c2ccccc2)nc1-c1ccc(Cl)s1)N1CCOCC1,-1%,-3%,25µM*,2%,-4%
CCCn1c(CN(C)Cc2ccccc2)nc2c1c(=O)n(C)c(=O)n2C,1%,-2%,u,-1%,u
NCC[C@H]1CCC[C@H](CCN)N1,0%,4%,2%,0%,15%
C[C@@](N)(/C=C\c1ccccc1)C(=O)O,0%[9.22 µM],8%[9.17 µM],-3%[11.4 µM],2%[9.22 µM],6%[11.4 µM]
CCOC(=O)C1=C(C)NC(=O)NC1c1ccc2c(c1)OCO2 (stereo not given),x,x,x,2%[20.6 µM],x
CC[C@@H](c1ccccc1)n1c(=O)n2n(c1=O)[C@H]1[C@H](O)[C@H]3O[C@@H]3/C(=N/OCC(C)C)[C@@H]1CC2,0%[9.22 µM],x,1%[11.4 µM],x,-2%[11.4 µM]
COc1ccc(Oc2ncc3nc(C)c(=O)n(Cc4ccc(F)cc4)c3n2)cc1,10%,-7%,u,-3%[9.22 µM],16µM*
Cc1csc(NC(=O)c2sc3nc(-c4cccs4)ccc3c2N)n1,16µM*,0%,-27%,18%,-24%
CCOc1ccc(-c2cc(C(=O)N/N=C/c3ccc(O)c(OC)c3)[nH]n2)cc1,x,x,-8%,x,-12%
CC(C)CCn1c(SCc2ccc(Cl)cc2)nc2c1c(=O)[nH]c(=O)n2C,-1%[0.369 µM],x,u,-2%,10µM*
COc1ccc2cc(CN(Cc3ccco3)C(c3nnnn3C3CCCCC3)C(C)C)c(=O)[nH]c2c1 (stereo not given),x,-2%,u,9%,u
CCn1c(SCC(=O)N2c3ccccc3Sc3ccccc32)nc2c1c(=O)n(C)c(=O)n2C,x,-1%,20µM*,-2%,7%
CCCCNc1cc(C)nc(NCc2ccccc2)n1,-1%,15%,u,-2%,6.3µM*
N#CC(=NCCO)C1=C(O)c2ccccc2C1=O,0%[9.22 µM],7%[9.17 µM],-8%[11.4 µM],4%[9.22 µM],0%[11.4 µM]
SMILES,HBB splice mod,Ub-GFP proteasome,TSHR ag,GFP derepression,HEK293 cAMP cs
COc1ccc(-c2cn3c(C)c(C(=O)NCCN4CCOCC4)sc3n2)cc1,-1%,-4%,5%,0%,0%
CO[C@@H]1/C=C\O[C@]2(C)Oc3c(C)c(O)c4c(O)c(cc(O)c4c3C2=O)NC(=O)/C(C)=C\C=C/[C@H](C)[C@@H](O)[C@H](C)[C@H](O)[C@H](C)[C@H](OC(C)=O)[C@@H]1C,2%[9.22 µM],-7%[9.17 µM],-5%[11.4 µM],0%[9.22 µM],-5%[11.4 µM]
O=C(CN1C(=O)NC2(CCCCCC2)C1=O)c1ccc2c(c1)OCCO2,-3%,-1%,u,1%,10µM*
Clc1ccccc1-c1nccc(-n2ccnc2)n1,-2%,-1%,5%,6%[9.22 µM],-16%
CN(Cc1ccccc1)Cc1nc2c(c(=O)n(C)c(=O)n2C)n1Cc1ccccc1Cl,2%[57.5 µM],4%,u,0%,u
C/C(N)=C(/C#N)C(=O)CSc1nnc(SCc2ccc(Cl)cc2)s1,-1%[57.5 µM],-2%,u,3%,32µM*
O=C(O)C1CCCN1S(=O)(=O)c1cccc2cccnc12 (stereo not given),-1%,3%,1%,x,3%
COc1ccc(-n2nnc3c(=O)n(Cc4cccc(C)c4)cnc32)cc1,4%[1.84 µM],13%,u,0%,25µM*
Cc1cc(-n2c(C)cc(C(=O)CSc3ncnc4ccccc34)c2C)no1,-1%[1.84 µM],-11%,u,0%,7.9µM*
Cc1ccc(-c2cc(C(F)F)n3ncc(C(=O)N4CCN5CCCC5C4)c3n2)cc1 (stereo not given),-2%,-6%,u,3%,20µM*
Cc1cccc2cc(C#N)c(NCCNC(=O)NC3CCCCC3)nc12,-7%,3%,u,-1%,20µM*
Cc1nc2ncnn2c(Nc2ccc3c(c2)OCO3)c1Cc1ccccc1,x,-5%,u,4%,25µM*
COCCn1c(C(=O)N2CCCC2)cc2c1C[C@H]1CN(C(=O)c3ccccc3)[C@@](Cc3ccc(OC)cc3)(C(=O)OC)[C@@H]21,0%,x,u,x,u
CO[C@H]1COC(=O)C/C=C\[C@H](C)COC(=O)[C@@H](C)NC(=O)C/C=C\[C@@H]1C,2%[9.22 µM],x,-2%[11.4 µM],x,-6%[11.4 µM]
N[C@H](CCC(=O)NCS(=O)(=O)O)C(=O)O,1%,-7%,5%,-1%,-4%
COCCOC(=O)c1c(C)oc2ccc(OC(=O)COc3c(F)c(F)c(F)c(F)c3F)cc12,x,x,x,2%[20.6 µM],x
COCCNC(=O)c1ccccc1-c1nc(-c2ccccc2OC)no1,2%,-10%,18%,-1%,6%
O=C1C2=C(Nc3ccccc3SC2c2ccco2)c2ccccc21 (stereo not given),-3%,-5%,2µM*,-5%,-23%
Cc1nc2cnc(Oc3ccccc3)nc2n(Cc2cccs2)c1=O,7%,17%,u,3%[9.22 µM],16µM*
COc1cc([C@@H](O)CO)ccc1OS(=O)(=O)O,0%,3%,6%,-1%,5%

# Screening data from PubChem.
